39 sequences from paper PMC10812921, “Transcriptional Coactivator BOB1 (OBF1, OCA-B) Modulates the Specificity of DNA Recognition by the POU-Domain Factors OCT1 and OCT2 in a Monomeric Configuration” can be followed below.

This test deals with T1, POU2 (OCT2 POU domain);BOB1 (OBF1, OCA-B) (human;human, UniProt P09086;Q16633 175-386;1-256, |).
T1 sequence 1: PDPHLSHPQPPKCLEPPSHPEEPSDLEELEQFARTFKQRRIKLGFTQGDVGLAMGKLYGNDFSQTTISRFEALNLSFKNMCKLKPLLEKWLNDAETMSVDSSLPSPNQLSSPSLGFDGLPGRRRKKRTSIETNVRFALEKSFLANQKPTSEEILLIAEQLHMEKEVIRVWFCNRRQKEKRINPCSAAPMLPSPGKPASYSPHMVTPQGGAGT
T1 sequence 2: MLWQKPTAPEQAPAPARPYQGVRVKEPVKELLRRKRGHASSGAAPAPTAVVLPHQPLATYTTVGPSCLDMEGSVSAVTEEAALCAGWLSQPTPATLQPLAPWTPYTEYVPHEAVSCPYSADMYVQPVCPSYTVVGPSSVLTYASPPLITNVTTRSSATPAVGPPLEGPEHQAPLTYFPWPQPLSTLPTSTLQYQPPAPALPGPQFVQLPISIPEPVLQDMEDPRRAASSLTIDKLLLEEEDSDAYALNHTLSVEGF
Description: EMSA-SELEX-seq; with BOB1 (ternary complex band); 20 mM Tris-HCl pH 7.6, 140 mM NaCl, 10% glycerol, 0.5 mM EDTA, 0.05% Triton X-100, 0.1 mg/mL BSA, 0.1 mg/mL poly(dI-dC), 5 mM DTT, room temperature, 20 min; high values mean tight binding. The following applies: protein: recombinant;recombinant; copies: 1;1; dsDNA, one strand shown. The essentials:
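Binding preference means the percentage of sequenced 8-mers matching a motif pattern. Tagged POU-domain proteins (30 ng), expressed in E. coli BL21, purified under denaturing conditions and renatured, were mixed with 300 ng of a PCR-amplified double-stranded random 35-nt library, with or without 28 ng coactivator protein, for 20 min at RT in 20 μL Tris–HCl pH 7.6 binding buffer. Selection was repeated over four rounds of excising complex bands from native 6% PAGE, eluting and PCR amplification, followed by Illumina sequencing.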
In general terms: In EMSA bound probe runs differently from free probe, usually more slowly.
As to ACCATAAC, the binding signal was 0.0198 % of ANNNNAAN 8-mers.

With AGGTGAAT, the binding signal is 0.102 % of ANNNNAAN 8-mers. As for AAGACAAA, the binding signal was 0.0438 % of ANNNNAAN 8-mers.

As to AGGGAAAG, the binding signal was 0.142 % of ANNNNAAN 8-mers. The same measure for ATTGCAAA: 0.324 % of ANNNNAAN 8-mers; for AGGCAAAC: 0.0817 % of ANNNNAAN 8-mers. The same measure for AATTGAAT: 0.125 % of ANNNNAAN 8-mers; for AGCGGAAG: 0.0173 % of ANNNNAAN 8-mers. Then AGCGTAAT, with 0.0611 % of ANNNNAAN 8-mers; and AGTATAAC, with 0.0248 % of ANNNNAAN 8-mers. In the case of ACCATAAA, the binding signal was 0.0264 % of ANNNNAAN 8-mers. The same measure for ATAGTAAC: 0.038 % of ANNNNAAN 8-mers; for ACACTAAT: 0.0438 % of ANNNNAAN 8-mers. The same measure for ATCCCAAG: 0.0198 % of ANNNNAAN 8-mers; for ACTTGAAG: 0.0239 % of ANNNNAAN 8-mers; for AATGGAAA: 0.164 % of ANNNNAAN 8-mers. On to ATGCCAAA, for which the binding signal was 0.0438 % of ANNNNAAN 8-mers. Then ACTTAAAC, with 0.0355 % of ANNNNAAN 8-mers; and AGCACAAA, with 0.033 % of ANNNNAAN 8-mers.

With AGTAAAAT, the binding signal was 0.148 % of ANNNNAAN 8-mers.

As for ATGTTAAA, the binding signal is 0.0892 % of ANNNNAAN 8-mers. The same measure for ATACAAAC: 0.0528 % of ANNNNAAN 8-mers. Then ACCAAAAC, with 0.0206 % of ANNNNAAN 8-mers. For ATCTCAAC, the binding signal was 0.0264 % of ANNNNAAN 8-mers. The same measure for AGGCCAAG: 0.0264 % of ANNNNAAN 8-mers; for ATATGAAC: 0.0528 % of ANNNNAAN 8-mers; for AGCTGAAC: 0.019 % of ANNNNAAN 8-mers.

AACGTAAT: the binding signal was 0.071 % of ANNNNAAN 8-mers. Consider ATTGTAAC, for which the binding signal was 0.0371 % of ANNNNAAN 8-mers. The same measure for ATACTAAG: 0.0438 % of ANNNNAAN 8-mers; for AAGTCAAT: 0.0677 % of ANNNNAAN 8-mers. Then AGTGTAAC, with 0.0272 % of ANNNNAAN 8-mers; and ATGCAAAT, with 12.6 % of ANNNNAAN 8-mers. Then AGTAGAAT, with 0.0826 % of ANNNNAAN 8-mers; and AGCCTAAC, with 0.0157 % of ANNNNAAN 8-mers. As to ACATAAAT, the binding signal was 0.177 % of ANNNNAAN 8-mers.

For AACAGAAC, the binding signal was 0.0231 % of ANNNNAAN 8-mers.

On to AGCGGAAA, for which the binding signal was 0.033 % of ANNNNAAN 8-mers.

Regarding ATATGAAT, the binding signal was 0.141 % of ANNNNAAN 8-mers.
